Measurements as given in the supplement of paper PMC6555819.

Tests used:
Assay in all cases: PBM binding z-score (relative to random genomic background probes); higher = stronger binding; sequences stand for … in GC…GCGATTGACAGCGTAGAATGAAGG
[1] = test system: RARb homodimer (NR concentration 270 nM)
Summary of the method: (§1)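 Regression normalization was applied to scanned fluorescence from custom Agilent 4×180K protein-binding microarrays. Before scanning, arrays were incubated 1 h with ligand-free nuclear receptor dimers, and binding was detected with antibodies against each partner (one per run). Binding z-scores use the random background probes as reference.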

[2] = test system: RARg:RXRa (NR concentration 270 nM, RXRa partner concentration 90 nM)
Summary of the method: as §1

[3] = test system: RARg homodimer (NR concentration 270 nM)
Summary of the method: as §1

[4] = test system: RXRa DBDmut IVT, anti-RXR (DBD mutation: RXRa K156A/R161A, NR concentration 90 nM)
Summary of the method: as §1

[5] = test system: RXRa homodimer (NR concentration 180 nM)
Summary of the method: as §1

[6] = test system: THRa:RXRa (NR concentration 90 nM, RXRa partner concentration 90 nM)
Summary of the method: as §1

[7] = test system: THRa homodimer (NR concentration 90 nM)
Summary of the method: as §1

[8] = test system: VDR homodimer (NR concentration 270 nM)
Summary of the method: as §1

Row | Sequence | PBM binding z-score [1] | PBM binding z-score [2] | PBM binding z-score [3] | PBM binding z-score [4] | PBM binding z-score [5] | PBM binding z-score [6] | PBM binding z-score [7] | PBM binding z-score [8]
1 | TCATATAGGTAATACAGGTGAATGTCGGCATCTA | 0.689 | 0.761 | 0.652 | 1.69 | 1.24 | 0.991 | 0.573 | -0.00173
2 | GTACCAAGGTGAATAGGTCGTTCATGAGTAGGCG | 1.96 | 2.67 | 1.47 | 0.154 | 1.99 | 1.78 | 0.565 | 0.67
3 | GCTGCTAGATCAACTGATGGTCAGCTAAAGCTCG | -0.449 | -0.186 | -0.352 | -0.229 | -0.482 | -0.352 | -1.12 | -0.805
4 | GCGACTGGGGCATCAGCAGGTCACCATAACTTAA | 3.25 | 3.79 | 2.47 | -0.121 | 2.14 | 3.02 | 1.44 | 0.619
5 | TCTAGTTGGTCACGGAGGTCACGCACGACGGGTA | 4.76 | 5.46 | 5.23 | 1.28 | 6.17 | 4.05 | 3.31 | 3.06
6 | ATCTCTAGGAAAAGTTCAGTGAAAGATCGATAGA | 2.13 | 1.53 | 1.87 | 1.03 | 0.695 | 0.532 | -0.316 | 1.66
7 | GCAGACAGGAGAAACGCAGGTAACTCAGGGTGGC | -0.808 | -0.38 | -0.484 | -0.907 | -0.112 | 0.301 | -0.985 | -0.432
8 | CGATCTAGGTCATCCAGGACAGTGAATACATTGA | 3.01 | 4.03 | 4.66 | 2.18 | 2.71 | 3.78 | 2.35 | 2.06
9 | TCTCGGACGACACGAAAGGTCAGAGCTCGACATC | 4.33 | 4.43 | 4.55 | 0.759 | 4.8 | 2.77 | 0.521 | 0.805
10 | ATCTCTAGGTAAGACTCAGTTCAGTGATGAACGC | 0.637 | 0.588 | 0.547 | 0.656 | 0.315 | 0.739 | 0.755 | 1.4
11 | TCTAGTTGGTCAAAGGTCACACTCTCGAAATGCG | 5.1 | 6.72 | 5.71 | 1.96 | 7.91 | 4.01 | 2.1 | 2.53
12 | ATATGTAGGTTAGCTGGGGTCGTTCAGACTAGGC | 1.8 | 1.66 | 1.15 | 1.08 | 2.37 | 4.63 | 1.18 | 2.29
13 | TATACAGGGTCAAATGCCAGAGTACGAATGTCGA | 3.11 | 5.88 | 4.98 | 3.42 | 6.54 | 3.6 | 0.982 | 3.62
14 | CTCGAAAGGTCGGTTGAGGTGAGTTTACGGATAA | 2.53 | 2.78 | 2.96 | 1.27 | 2.12 | 4.97 | 1.31 | 2.25
15 | TGAATGAGGTTAAAGATGAGGGAACGTGGCGTCG | 0.748 | 2.16 | 1.21 | 1.33 | 2.86 | 2.4 | 0.742 | 0.849
16 | TCTATTAGTTGATTAGGGCTACCGAAACAGCGGA | -0.115 | 0.318 | 0.15 | 0.904 | 0.363 | 0.166 | -0.0313 | 0.356
17 | TAGACAGGGTCAAAGGCCAGAGTACGAATGTCGA | 3.3 | 5.52 | 4.86 | 2.49 | 6.9 | 3.23 | 0.292 | 2.18
18 | ATCGAAAGGTCGTGAGGTGAGAATACAGAAAGGC | 3.14 | 4.62 | 3.89 | 1.28 | 5.3 | 3.49 | 1.44 | 0.87
19 | GCTGCTAGGTCAGGTCGGTCAGCTAACGGGTACG | 3.44 | 3.03 | 4.28 | 0.46 | 1.23 | 2.48 | 0.932 | 0.733

Row | Sequence | PBM binding z-score [1] | PBM binding z-score [2] | PBM binding z-score [3] | PBM binding z-score [4] | PBM binding z-score [5] | PBM binding z-score [6] | PBM binding z-score [7] | PBM binding z-score [8]
20 | GCTGCTAGGTCAGGTTGGTGAGCTAACGGGTACG | 2.33 | 2.37 | 3.34 | 0.361 | 1.05 | 1.76 | 0.218 | 0.0347
21 | AGCATGAGGTTATTAAGATCAGGGAATTGCGGTC | 0.785 | 1.38 | 1.03 | 1.99 | 1.77 | 2.19 | 0.867 | 1.59
22 | ATCGAAAGCTCGACGAGGTGAGTATACACCGTTT | -0.193 | -0.12 | 0.303 | -0.125 | 0.189 | 1.02 | 0.249 | -0.291
23 | TGAATTAGGTTAAAGATCAGGGAACGTGGCGTCG | -0.0287 | 0.954 | 0.891 | -0.199 | 1.58 | 0.806 | 0.0277 | 0.326
24 | CTCCCAAGGTGAACAAGGTCGTTGATTACTATTC | 2.05 | 1.68 | 1.41 | 0.991 | 1.7 | 3.19 | 2.26 | 2.22
25 | ACTAGCAGGCCAAGGGTCACTCATGATTAGTCCG | 3.68 | 4.01 | 3.58 | 0.479 | 4.18 | 2.31 | 0.0224 | 1.07
26 | TCGAGAAGGTTAGTCGGGGCATTCAGCCAACATA | 0.99 | 0.634 | 0.546 | 0.877 | 0.644 | 1.79 | 0.0413 | 1.2
27 | ATCGAAAGGTCGAAGGTGAGTAGACCCACCCGAA | 2.17 | 4.35 | 4.04 | 1 | 5.53 | 1.87 | -0.399 | -0.0656
28 | GGAACGCGGGCAAGTTGATAGCAGAGTTTGATGG | -0.349 | -0.36 | -0.0011 | 0.0062 | -0.242 | -0.844 | -0.922 | -0.495
29 | ACATACGGGTCAACGAGGTTATAGCACGCGTATA | 3.66 | 5.55 | 5.24 | 2.49 | 5.71 | 3.82 | 0.951 | 3.69
30 | ACTATTAGTTGACTTAGGGGAACCGATACGACGC | 0.325 | 0.568 | 0.663 | 1.15 | 0.583 | 1.11 | 0.616 | 0.357
31 | ATCTCTAGGTAAGACTCAGTTCAGTGAAGAACGC | 0.723 | 0.0914 | 0.115 | 0.479 | -0.0944 | 0.922 | 0.796 | 1.42
32 | ATATGTAGGTTAAGGGTCATACAGGTTGGTTCGC | 4.12 | 5.01 | 3.57 | 2.4 | 6.23 | 3.48 | 1.48 | 4.2
33 | TCATATAGGTAATACAGGTGAAAGTCGGCATCTA | 0.693 | 0.799 | 0.796 | 1.54 | 1.44 | 1.1 | 0.471 | -0.0243
34 | AACGAAAGGTCGTGAGGTGAGTATACAGAAAGGC | 3.14 | 4.62 | 3.99 | 1.68 | 5.2 | 3.55 | 1.33 | 0.812
35 | CAAACTAGGTCACGGTCAAAGTCGGTTTGTGCCA | 4.62 | 4.99 | 5.89 | 2.12 | 3.82 | 3.94 | 2.34 | 1.7
36 | CCGACTGGGGCAGAAAGGTCACCATACCATCCGG | 5.15 | 5.42 | 5.69 | -0.33 | 5.7 | 3.2 | 1.38 | 1.86
37 | CCTCGTAGGACAGAAGGTCAGAGCTGTCCGCTTT | 3.4 | 3.02 | 3.4 | 0.251 | 2.18 | 1.7 | -0.0633 | 0.412
38 | TCTGCTAGGTCAGTTGGTCTGCTAACGAGCTGCC | 2.11 | 1.92 | 3.27 | 0.135 | 0.318 | 1.08 | -0.124 | -0.575

Row | Sequence | PBM binding z-score [1] | PBM binding z-score [2] | PBM binding z-score [3] | PBM binding z-score [4] | PBM binding z-score [5] | PBM binding z-score [6] | PBM binding z-score [7] | PBM binding z-score [8]
39 | GCGACTGGCGCATCAGCAGGTTACCATAACTTAA | -0.252 | -0.477 | -0.547 | -0.402 | -0.293 | -0.328 | -0.551 | -0.6
40 | GGAACGAGGGCAAGTTGATAACAGAGTTTGATGG | 1.22 | 1.6 | 2.06 | 2.29 | 0.775 | 1.13 | 0.176 | 1.74
41 | ATCCAAAGGTCGTGAGGTGAGTATACAGAAAGGC | 3.47 | 5.02 | 4.46 | 1.72 | 5.91 | 3.66 | 1.97 | 1.63
42 | TATACAGGGTCAAAGCCCAGAGTACGAATGTCGA | 2.97 | 5.26 | 4.63 | 3.03 | 5.9 | 3.23 | 0.46 | 2.85
43 | CCTTACGGGTCACGAAGTTATAGCACGACGAGCG | 3.14 | 5.21 | 4.74 | 1.29 | 5.71 | 2.87 | 0.0516 | 0.721
44 | GCTTGTAGTTCAAGGTTAAGAAAGACTAAGCTAA | 1.6 | 2.24 | 2.5 | 1.91 | 2.17 | 2.09 | 0.091 | 0.851
45 | CCTACTGAGCCAAAGGTCATTGATTCCAATGCTC | 4.56 | 5.34 | 4.83 | 2.32 | 5.76 | 3.33 | 1.26 | 3.3
46 | CAAACTGGGTCACCGGAAGGTCAAAGTCCGCATG | 5.45 | 8.27 | 7.08 | 0.907 | 6.37 | 4.2 | 1.61 | 2.92
47 | ATCTCTAGGTAAAGATAGTTCAGTGTATGCAAAT | 1.22 | 0.725 | 0.952 | 0.412 | 0.465 | 1.05 | 0.467 | 0.96
48 | TCTAGTTGGTCACTGAGGTCACACACGACGGGTA | 4.59 | 4.76 | 4.83 | 1.56 | 5.14 | 4.47 | 5.09 | 4.16
49 | ATCTGTAGGTTAGCTGGGGTCATTCAGACTAGGC | 3.81 | 4.01 | 3.04 | 1.83 | 5.13 | 5.16 | 3.21 | 5.38
50 | TAGCCTAGGTCATTGGGCCAGTGTAGTACGCATC | 3 | 3.57 | 4.14 | 1.61 | 2.7 | 2.94 | 0.8 | 1.07
51 | CCTCGGAGGACAACAGGAGCTCAGAGCTGCCAGA | -0.211 | 0.18 | 0.813 | 0.0828 | -0.62 | 0.178 | -0.484 | -0.365
52 | CCGGCTGGGGCAGAAAGGTTACCATACCATCCGG | 2.18 | 1.68 | 1.35 | -1.28 | 1.74 | 0.969 | -0.459 | -0.229
53 | ACTAGCAGGCCAAGGGTCACTGAAGATTAGTCCG | 3.8 | 4.5 | 3.97 | 0.371 | 4.49 | 2.68 | -0.0402 | 0.94
54 | TAGCCTAGGTCAGATCGGGCCAGCATACGCTATA | 2.06 | 2.68 | 3.52 | -0.834 | 1.72 | 4.27 | 0.0653 | -0.746
55 | AGAACGAGGGCACGCTGAGTTGATAACAGAGTAG | 1.27 | 2.23 | 2.45 | 1.47 | 1.49 | 1.78 | 0.282 | 1.46
56 | TCATATAGGTAACTGCTAGGTGAAAGTCCGATCT | 0.607 | 0.501 | 0.315 | 1.53 | 0.853 | 1.43 | 0.668 | 0.0262
57 | CCAACTGGGGCAAAGGTTACCATACTCAGTACGA | 2.56 | 3.77 | 2.06 | 0.365 | 4.41 | 1.84 | 0.0572 | 0.0335
